# Laboratory results taken from PubChem BioAssay.
# Inconclusive results are not listed. Active and inactive are the calls of the source.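 Rule for the calls, unless noted: active = normalized viability below 100% at a tested concentration; inactive = the rest.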
# What was measured:
# [1] = viability loss in pontine glioma line – cell-based, SU-DIPG-XVII, MIPE5.0, CellTiter-Glo, qHTS, dose response (AID 1347060; cut-off not given, nearly all actives have AC50 up to about 26 µM;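 note: cells exposed to compound for 48 hours before viability readout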); conditions: CellTiter-Glo ATP luminescence
# [2] = viability loss in pontine glioma line – cell-based, SU-DIPG-XIII, MIPE4.0, CellTiter-Glo, qHTS, dose response (AID 1347061; cut-off not given, nearly all actives have AC50 up to about 37 µM;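 note: cells exposed to compound for 48 hours before readout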); conditions: CellTiter-Glo ATP luminescence
# [3] = viability loss in pontine glioma line – cell-based, JHH-DIPG-1, MIPE4.0, CellTiter-Glo, qHTS, dose response (AID 1347062; cut-off not given, nearly all actives have AC50 up to about 27 µM;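 note: cells exposed to compound for two days before readout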); conditions: JHH-DIPG-1 viability, CellTiter-Glo ATP luminescence
# [4] = viability loss in pontine glioma line – cell-based, SU-DIPG-IV, MIPE4.0, CellTiter-Glo, qHTS, dose response (AID 1347063; cut-off not given, nearly all actives have AC50 up to about 30 µM;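 note: compound exposure lasted 48 hours before the viability readout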); conditions: CellTiter-Glo ATP luminescence
# [5] = viability loss in pontine glioma line – cell-based, SU-DIPG-XIII, MIPE5.0, CellTiter-Glo, qHTS, dose response (AID 1347064; cut-off not given, nearly all actives have AC50 up to about 23 µM;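 note: cells exposed to compound for 48 hours before the viability read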); conditions: CellTiter-Glo ATP luminescence
# [6] = viability loss in pontine glioma line – cell-based, SU-DIPG-XXV, MIPE5.0, CellTiter-Glo, qHTS, dose response (AID 1347065; cut-off not given, nearly all actives have AC50 up to about 26 µM;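 note: cells exposed to compound for 48 hours before ATP readout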); conditions: CellTiter-Glo ATP luminescence
# [7] = growth inhibition of DIPG cells – cell-based, MIPE4.0 library, CellTiter-Glo luminescence, qHTS (AID 1347066; cut-off not given, nearly all actives have AC50 up to about 30 µM;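 note: cells exposed to compound for 48 hours before readout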); conditions: SU-DIPG-VI viability, CellTiter-Glo ATP luminescence
# [8] = JHH-DIPG-1 glioma cell viability, MIPE5.0 library, CellTiter-Glo luminescence, qHTS (AID 1347067; cut-off not given, nearly all actives have AC50 up to about 26 µM;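 note: cells exposed to compound for 48 hours before readout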); conditions: JHH-DIPG-1 glioma viability, CellTiter-Glo ATP luminescence
# [9] = growth inhibition of DIPG cells – cell-based, MIPE5.0 library, qHTS (AID 1347068; cut-off not given, nearly all actives have IC50 up to about 30 µM); conditions: SU-DIPG-XXV viability
# [10] = drug combination growth inhibition, ovarian cancer – cell-based, oncology-focused library, rucaparib conditional, profiling panel (AID 1508598); conditions: patient-derived ovarian cancer cells, CellTiter-Glo viability, 144 h, stronger effect = lower value
# [11] = compounds altering HSF1 focus formation in cells – imaging, Selleck Cancer Library (AID 1347162; in the data active = plate-normalised HSF1 focus index below about 0.46); conditions: human cells, HSF1 nuclear foci imaging, at 10 µM; SSMD: measured here: HSF1 foci SSMD mean; cell count: measured here: cell number; plate-normalised HSF1 focus index: stronger effect = lower value
smiles,measurement,setting,value
C=CC(=O)N1CCC[C@@H](n2nc(-c3ccc(Oc4ccccc4)cc3)c3c(N)ncnc32)C1,AC50,[1],5.9 µM (active)
same,AC50,[2],18.7 µM (active)
same,AC50,[3],23.5 µM (active)
same,AC50,[4],5.26 µM (active)
same,AC50,[5],20.9 µM (active)
same,AC50,[6],9.34 µM (active)
same,AC50,[7],16.6 µM (active)
same,AC50,[8],16.6 µM (active)
same,outcome,[9],inactive
same,viability,"[10]; at 0.000305 µM, OCI-C5x cells, with rucaparib 10 µM, 100% = cells with rucaparib alone",99.2% (active)
same,viability,"[10]; at 0.000305 µM, OCI-C5x cells, without rucaparib",119% (inactive)
same,viability,"[10]; at 0.000305 µM, OCI-P5x cells, with rucaparib 20 µM, 100% = cells with rucaparib alone",88.6% (active)
same,viability,"[10]; at 0.000305 µM, OCI-P5x cells, without rucaparib",94.3% (active)
same,viability,"[10]; at 0.00122 µM, OCI-C5x cells, with rucaparib 10 µM, 100% = cells with rucaparib alone",108% (inactive)
same,viability,"[10]; at 0.00122 µM, OCI-C5x cells, without rucaparib",118% (inactive)
same,viability,"[10]; at 0.00122 µM, OCI-P5x cells, with rucaparib 20 µM, 100% = cells with rucaparib alone",77.7% (active)
same,viability,"[10]; at 0.00122 µM, OCI-P5x cells, without rucaparib",48.3% (active)
same,viability,"[10]; at 0.00488 µM, OCI-C5x cells, with rucaparib 10 µM, 100% = cells with rucaparib alone",106% (inactive)
same,viability,"[10]; at 0.00488 µM, OCI-C5x cells, without rucaparib",108% (inactive)
same,viability,"[10]; at 0.00488 µM, OCI-P5x cells, with rucaparib 20 µM, 100% = cells with rucaparib alone",95.6% (active)
same,viability,"[10]; at 0.00488 µM, OCI-P5x cells, without rucaparib",103% (inactive)
same,viability,"[10]; at 0.0195 µM, OCI-C5x cells, with rucaparib 10 µM, 100% = cells with rucaparib alone",112% (inactive)
same,viability,"[10]; at 0.0195 µM, OCI-C5x cells, without rucaparib",112% (inactive)
same,viability,"[10]; at 0.0195 µM, OCI-P5x cells, with rucaparib 20 µM, 100% = cells with rucaparib alone",93.8% (active)
same,viability,"[10]; at 0.0195 µM, OCI-P5x cells, without rucaparib",103% (inactive)
same,viability,"[10]; at 0.0781 µM, OCI-C5x cells, with rucaparib 10 µM, 100% = cells with rucaparib alone",114% (inactive)
same,viability,"[10]; at 0.0781 µM, OCI-C5x cells, without rucaparib",111% (inactive)
same,viability,"[10]; at 0.0781 µM, OCI-P5x cells, with rucaparib 20 µM, 100% = cells with rucaparib alone",86.9% (active)
same,viability,"[10]; at 0.0781 µM, OCI-P5x cells, without rucaparib",100% (inactive)
same,viability,"[10]; at 0.313 µM, OCI-C5x cells, with rucaparib 10 µM, 100% = cells with rucaparib alone",112% (inactive)
same,viability,"[10]; at 0.313 µM, OCI-C5x cells, without rucaparib",120% (inactive)
same,viability,"[10]; at 0.313 µM, OCI-P5x cells, with rucaparib 20 µM, 100% = cells with rucaparib alone",86.1% (active)
same,viability,"[10]; at 0.313 µM, OCI-P5x cells, without rucaparib",91.8% (active)
same,viability,"[10]; at 1.25 µM, OCI-C5x cells, with rucaparib 10 µM, 100% = cells with rucaparib alone",108% (inactive)
same,viability,"[10]; at 1.25 µM, OCI-C5x cells, without rucaparib",125% (inactive)
same,viability,"[10]; at 1.25 µM, OCI-P5x cells, with rucaparib 20 µM, 100% = cells with rucaparib alone",92.3% (active)
same,viability,"[10]; at 1.25 µM, OCI-P5x cells, without rucaparib",93.7% (active)
same,viability,"[10]; at 5 µM, OCI-C5x cells, with rucaparib 10 µM, 100% = cells with rucaparib alone",113% (inactive)
same,viability,"[10]; at 5 µM, OCI-C5x cells, without rucaparib",121% (inactive)
same,viability,"[10]; at 5 µM, OCI-P5x cells, with rucaparib 20 µM, 100% = cells with rucaparib alone",57.3% (active)
same,viability,"[10]; at 5 µM, OCI-P5x cells, without rucaparib",88.7% (active)
CN(C)C[C@@H]1CCn2cc(c3ccccc32)C2=C(C(=O)NC2=O)c2cn(c3ccccc23)CCO1,AC50,[1],26.3 µM (active)
same,AC50,[2],16.6 µM (active)
same,AC50,[3],29.6 µM (active)
same,AC50,[4],16.6 µM (active)
same,AC50,[5],9.34 µM (active)
same,AC50,[6],18.6 µM (active)
same,AC50,[7],13.2 µM (active)
same,AC50,[8],7.42 µM (active)
same,SSMD,[11],3.92
same,cell count,[11],6860
same,plate-normalised HSF1 focus index,[11],1.24 (inactive)
CCNC(=O)c1cc2c(-c3cc(OCCN4CCCC4)c(Cl)cc3Cl)nc(N)nc2s1,AC50,[1],1.02 µM (active)
same,AC50,[2],6.62 µM (active)
same,AC50,[3],0.935 µM (active)
same,AC50,[4],2.35 µM (active)
same,AC50,[5],2.29 µM (active)
same,AC50,[6],1.62 µM (active)
same,AC50,[8],1.82 µM (active)
